A short description of assay [1]: Quantitative High-Throughput drug screen in 47 multiple myeloma cell lines against the NCATS MIPE library collection: U266_ATCC cell viability assay (AID 1919864). Also: nearly all actives have a fitted effect of over 35% in size. A digest of the protocol:
(§1)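 Myeloma cells (500/well) treated with MIPE 4.0 compounds for 48 h at 37 °C, 5% CO2. Viability read as ATP via CellTiter-Glo luminescence after 5 min at RT; DMSO-only wells = 100%, media-only = 0% viability.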

The nature of assay [2]: Quantitative High-Throughput drug screen in 47 multiple myeloma cell lines against the NCATS MIPE library collection: XG6_PLB cell viability assay (AID 1919865). Also: nearly all actives have a fitted effect of over 40% in size. Put shortly: as §1
Assay [3] can be described thus: Quantitative High-Throughput drug screen in 47 multiple myeloma cell lines against the NCATS MIPE library collection: XG1_PLB cell viability assay (AID 1919866). Also: nearly all actives have a fitted effect of over 35% in size. Put shortly:
as §1

The nature of assay [4]: Quantitative High-Throughput drug screen in 47 multiple myeloma cell lines against the NCATS MIPE library collection: VP6_DJ cell viability assay (AID 1919867). Also: nearly all actives have a fitted effect of over 40% in size. A digest of the protocol: as §1
A short description of assay [5]: Quantitative High-Throughput drug screen in 47 multiple myeloma cell lines against the NCATS MIPE library collection: UTMC2_PLB cell viability assay (AID 1919868). Also: nearly all actives have a fitted effect of over 55% in size. As to conditions: CellTiter-Glo ATP luminescence, 48 h; viability (% of DMSO control): at 45.8 µM (top of the series). Put shortly:
as §1

Assay [6] can be described thus: Quantitative High-Throughput drug screen in 47 multiple myeloma cell lines against the NCATS MIPE library collection: PE2_PLB cell viability assay (AID 1919869). Also: nearly all actives have a fitted effect of over 35% in size. A digest of the protocol:
as §1

Assay [7] is described as follows: Quantitative High-Throughput drug screen in 47 multiple myeloma cell lines against the NCATS MIPE library collection: PCM6_Riken cell viability assay (AID 1919870). Also: nearly all actives have a fitted effect of over 30% in size. A digest of the protocol: as §1
Assay [8] in a line: Quantitative High-Throughput drug screen in 47 multiple myeloma cell lines against the NCATS MIPE library collection: KMS11_JCRBsus cell viability assay (AID 1919873). Also: nearly all actives have a fitted effect of over 50% in size. A digest of the protocol:
as §1

The nature of assay [9]: Quantitative High-Throughput drug screen in 47 multiple myeloma cell lines against the NCATS MIPE library collection: OPM2_DSMZ cell viability assay (AID 1919872). Also: nearly all actives have a fitted effect of over 30% in size. A digest of the protocol:
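Viability readout: CellTiter-Glo luminescence following 5 min room-temperature incubation with reagent. Prior exposure: 48 h, 37C, humidified 5% CO2, 500 cells per well.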

Assay [10] in a line: Quantitative High-Throughput drug screen in 47 multiple myeloma cell lines against the NCATS MIPE library collection: RPMI8226_ATCC cell viability assay (AID 1919871). Also: nearly all actives have a fitted effect of over 30% in size. A digest of the protocol: as §1

In PubChem BioAssay (NCATS) one finds Potency data, which are given here for 16 compounds.

Results filed as inconclusive are left out. Activity calls are given as the source filed them. Calls follow the shape of the dose curve; as a rule, active = well fitted cell-killing curve with a large enough effect; inconclusive = small, poorly fitted or top-dose-only effect, or effect the other way; inactive = no such curve, though single readings can be large or run the other way.
Potency is read from the fitted curve at half-maximal effect.

On to `C=C1C(=CC=C2CCC[C@]3(C)[C@@H]([C@H](C)CCCC(C)(C)O)CC[C@@H]23)C[C@@H](O)C[C@@H]1O`, for which the Potency in assay [1] was 4180 nM (active); in assay [2] it was 3720 nM (active); in assay [3], 5260 nM (active); in [4], 5260 nM (active); in assay [5], 5260 nM (active); in [6], 13200 nM (active). For the same compound, the Potency in assay [7] was 7430 nM (active); in assay [8], 9350 nM (active).

With `C[C@H](NCc1ccc2c(c1)nc(NC(=O)c1ccc(-c3cn[nH]c3)s1)n2CCc1ccccc1)C(C)(C)C`, the Potency in assay [1] is 1480 nM (active); in [2], 935 nM (active); in assay [3], 743 nM (active); in assay [4], 526 nM (active); in assay [5] it was 935 nM (active); in assay [6], 1050 nM (active). The Potency in assay [7] is 418 nM (active); in assay [9] it was 2090 nM (active); in assay [8], 590 nM (active).

Regarding `CNC(=O)c1cccc(-c2ccc3c(N4CCOC[C@H]4C)nc(N4CCOC[C@H]4C)nc3n2)c1`, the Potency in assay [1] is 469 nM (active); in [2] it was 83.3 nM (active); in assay [3], 11.8 nM (active); in [4] it was 13.2 nM (active); in assay [6], 83.3 nM (active); in assay [7] it was 118 nM (active). In addition, the Potency was 20.9 nM (active) in assay [10] and 105 nM (active) in [9].

On to `CC(C)NC[C@@H](C(=O)N1CCN(c2ncnc3c2[C@H](C)C[C@H]3O)CC1)c1ccc(Cl)cc1`, for which the Potency in [1] is 18700 nM (active); in assay [2], 1660 nM (active); in [3], 1870 nM (active); in [4], 833 nM (active); in assay [5], 105 nM (active); in [7], 1320 nM (active). Also, the values for the Potency in assay [10], in [9] and in [8] were 11800 nM (active), 18700 nM (active) and 4690 nM (active), respectively.

In the case of `COc1cccc2c1C(=O)c1c(O)c3c(c(O)c1C2=O)C[C@@](O)(C(=O)CO)C[C@@H]3O[C@H]1C[C@H](N)[C@H](OC2CCCCO2)[C@H](C)O1` (some centres undefined), the Potency in assay [1] is 2350 nM (active); in assay [2], 662 nM (active); in assay [3], 1870 nM (active); in assay [4] it was 5260 nM (active); in assay [6], 1180 nM (active); in [7], 1320 nM (active). Also, the Potency is 7430 nM (active) in assay [10], 16600 nM (active) in assay [9] and 2640 nM (active) in assay [8].

`CC(=O)N1CCN(c2ccc(OCc3nn(C)c(C)c3-c3cccc4c(CCCOc5cccc6ccccc56)c(C(=O)O)n(Cc5cccnc5)c34)cc2)CC1`: the Potency in assay [1] was 526 nM (active); in [2], 105 nM (active); in assay [3] it was 235 nM (active); in [4], 332 nM (active); in [6], 1660 nM (active); in assay [7], 1180 nM (active). In addition, the values for the Potency in [10], in assay [9] and in assay [8] were 23500 nM (active), 23500 nM (active) and 105 nM (active), respectively.

In the case of `C=C1CCC2[C@](C)(CO)C(O)CC[C@]2(C)C1CC=C1C(=O)OCC1O` (some centres undefined), the Potency entry in assay [1], in [2], in [3], in assay [4], in assay [6] and in assay [7] was “inactive” throughout. The Potency result in assay [9] and in assay [8] was “inactive” throughout.

With `O=c1[nH]c(=O)n([C@H]2C[C@@H](O)[C@@H](CO)O2)cc1C=CBr`, the Potency result in [1], in assay [2], in assay [3], in [4], in [6] and in [7] was “inactive” each time. Moreover, the Potency result in [9] and in [8] was “inactive” in each case.

For `C[C@@H](Oc1ccc2[nH]nc(C=Cc3cnn(CCO)c3)c2c1)c1c(Cl)cncc1Cl`, the Potency in [1] is 23500 nM (active); in [2], 662 nM (active); in assay [3], 93.5 nM (active); in [4] it was 1320 nM (active); in assay [6], 148 nM (active); in assay [7] it was 4180 nM (active). Moreover, the Potency in assay [10] is 1320 nM (active); in [9], 296 nM (active); in [8], 148 nM (active).

As for `COc1cc2c(cc1O)CCC1C2CC[C@@]2(C)C1CC[C@@H]2O` (some centres undefined), the Potency in [1] was 13200 nM (active); in assay [2], 469 nM (active); in assay [3], 662 nM (active); in [4], 2640 nM (active); in assay [5], 935 nM (active); in assay [6] it was 3720 nM (active). Besides, the Potency was 3720 nM (active) in assay [9] and 743 nM (active) in assay [8].

For the compound `NC[C@H]1O[C@H](O[C@H]2[C@@H](O)[C@@H](O[C@H]3O[C@H](CO)[C@@H](O)[C@H](N)[C@@H]3O)[C@H](N)C[C@@H]2N)[C@H](N)C[C@H]1O`, the Potency entry in assay [1], in assay [2], in assay [3], in assay [4], in assay [6] and in assay [7] was “inactive” throughout. The Potency result in [9] is “inactive”.

As for `N#Cc1c(C2CCNCC2)cc(-c2c(O)cccc2OCC2CC2)nc1N`, the Potency was 13200 nM (active) in assay [1]; 1050 nM (active) in assay [2]; 4180 nM (active) in assay [3]; 18700 nM (active) in [4]; 18700 nM (active) in assay [6]; 8330 nM (active) in assay [7]. The Potency in assay [10] is 20900 nM (active); in [8] it was 18700 nM (active).

For `COc1cc2ncnc(Nc3cccc(Br)c3)c2cc1OC`, the Potency entry in [1] is “inactive”. The Potency in assay [2] was 11.8 nM (active); in assay [3], 37.2 nM (active); in assay [4], 743 nM (active); in assay [6], 5900 nM (active).

Regarding `C[C@@]12C[C@@]3(O)O[C@@H](O1)[C@]1(COC(=O)c4ccccc4)[C@@H]3C[C@@]12O[C@@H]1O[C@H](CO)[C@@H](O)[C@H](O)[C@@H]1O`, the Potency entry in [1], in assay [2], in assay [3], in [6], in assay [7] and in [10] was “inactive” in each case. Further, the Potency result in [9] is “inactive”. Besides, the Potency in assay [4] was 2640 nM (active).

As for `CCN(CC)CCCCNc1ncc2c(n1)N(C)C(=O)N(c1c(Cl)c(OC)cc(OC)c1Cl)C2`, the Potency is 18700 nM (active) in assay [1]; 23500 nM (active) in [2]; 13200 nM (active) in [3]; 18700 nM (active) in assay [4]; 16600 nM (active) in assay [7]; 14800 nM (active) in [10]. For the same compound, the Potency in [8] is 20900 nM (active). Besides, the Potency entry in assay [5] is “inactive”.

`O=C(c1ccc(F)cc1)N1CCC[C@H](c2nc(-c3ccc(F)cc3)no2)C1`: the Potency entry in assay [1], in [2], in [3], in assay [4], in [6] and in assay [7] was “inactive” each time. In addition, the Potency entry in [9] and in assay [8] was “inactive” in each case.
